# Inconclusive results are not listed. A call without a number means that no potency is given here. The source made the active and inactive calls. Calls come from the whole dose curve; as a rule, active = well fitted curve in the direction sought with a large enough effect; inconclusive = small, poorly fitted or top-dose-only effect, or another doubt; inactive = no such curve, though single readings can be large; an effect the other way counts as inactive or inconclusive.
# Tests used:
# [1] = qHTS to identify inhibitors of the type 1 interferon - major histocompatibility complex class I in skeletal muscle: primary screen against the NCATS Mechanism Interrogation Plate v5.0 (MIPE) Libary (AID 1347411); note: nearly all actives have a fitted effect of over 65% in size; note: potency is the fitted concentration of half-maximal effect
# In short: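 Cells were genome-edited human myoblasts carrying a HiBit tag on endogenous HLA-B. They were treated with IFN-beta (4.0 ng/ml) and titrated compounds (top 46 uM) for 24 hrs before lytic HiBiT detection.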
# [2] = qHTS to identify inhibitors of the type 1 interferon - major histocompatibility complex class I in skeletal muscle: primary screen against the NCATS Pharmaceutical Collection (AID 1347407);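 note: luminescence of HiBiT knocked into endogenous HLA-B as interferon-induced MHC class I level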
# In short: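 Immortalized human myoblasts (C25cl48) with HiBiT knocked into endogenous HLA-B*08:01 were stimulated with 4.0 ng/ml IFN-beta and treated with compounds ([…] top 46 uM) for 24 hrs at 37 C. HiBiT lytic luminescence read.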
# [3] = biological target: Protein phosphatase 1D (Homo sapiens) (UniProt O15297); assay: RapidFire Mass Spectrometry qHTS Assay for Modulators of WT P53-Induced Phosphatase 1 (WIP1) (AID 1347424);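 note: amount of dephosphorylated VEPPL-S-QETFS peptide product formed by WIP1; series mostly up to about 63 µM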
# In short: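 WIP1 (10 nM final) was preincubated 1 h at room temperature with compounds in Tris-HCl pH 7.5, 30 mM MgCl2, TCEP, EGTA, BSA; 2 uM VEPPL-pS-QETFS phosphopeptide was added for 5 min, quenched with formic acid, and dephosphorylated product quantified by RapidFire MS.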
# [4] = biological target: Protein phosphatase 1D (Homo sapiens) (UniProt O15297); assay: Rhodamine-PBP qHTS Assay for Modulators of WT P53-Induced Phosphatase 1 (WIP1) (AID 1347425)
# In short: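 Steps: enzyme with Rh-PBP sensor and compounds, room-temperature incubation of 1 hr, baseline read, addition of VEPPL-pS-QETFS (10 uM final), kinetic fluorescence reads at 525/598 nm. Activity equals final minus baseline signal.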
# [5] = biological target: Calcium and integrin-binding protein 1 (Homo sapiens) (UniProt Q99828); assay: Confirmatory qHTS for Identification of Calcium Integrin Binding Protein 1 (CIB1) Competitor (AID 1508617); settings: CIB1 binding competition assay, biochemical qHTS; note: potency is the fitted concentration of half-maximal effect; nearly all actives have a fitted effect of over 65% in size
# In short: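 Binding competition between test compounds and fluorescent alphaIIb peptide for 1 uM CIB1-GST is monitored by FP at 480/540 nm. Final compound range is up to 114 uM; unlabeled peptide serves as reference competitor.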
# Protein phosphatase 1D (Homo sapiens), sequence (O15297 whole entry, looked up): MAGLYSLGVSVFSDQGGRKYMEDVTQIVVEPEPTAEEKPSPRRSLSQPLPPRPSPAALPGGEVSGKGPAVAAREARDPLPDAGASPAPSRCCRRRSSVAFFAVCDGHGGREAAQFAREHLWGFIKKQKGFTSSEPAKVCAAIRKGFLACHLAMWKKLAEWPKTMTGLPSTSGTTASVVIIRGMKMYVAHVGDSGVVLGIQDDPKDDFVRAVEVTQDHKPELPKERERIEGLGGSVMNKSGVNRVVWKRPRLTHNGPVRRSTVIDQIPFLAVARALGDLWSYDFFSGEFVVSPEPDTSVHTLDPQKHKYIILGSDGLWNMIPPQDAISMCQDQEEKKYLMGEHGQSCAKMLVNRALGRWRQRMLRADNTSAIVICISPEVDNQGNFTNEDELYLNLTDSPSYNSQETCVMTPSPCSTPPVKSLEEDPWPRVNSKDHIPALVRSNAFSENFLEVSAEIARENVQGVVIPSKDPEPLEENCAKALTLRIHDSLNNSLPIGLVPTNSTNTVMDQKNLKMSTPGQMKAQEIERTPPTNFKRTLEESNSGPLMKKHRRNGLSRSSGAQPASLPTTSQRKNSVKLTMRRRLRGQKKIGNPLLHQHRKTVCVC
# Calcium and integrin-binding protein 1 (Homo sapiens), sequence (Q99828 whole entry, looked up): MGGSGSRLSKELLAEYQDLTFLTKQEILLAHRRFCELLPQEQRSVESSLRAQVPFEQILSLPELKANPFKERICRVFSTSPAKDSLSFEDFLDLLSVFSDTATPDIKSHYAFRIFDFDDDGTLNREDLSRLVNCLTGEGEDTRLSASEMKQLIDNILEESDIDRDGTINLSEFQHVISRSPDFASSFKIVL
smiles,measurement,setting,value
COc1cc(C(=O)NC2CCN(C)CC2)c(F)cc1Nc1ncc2c(n1)N(C1CCCC1)CC(F)(F)C(=O)N2C,Potency,[1],14.7 µM (active)
O=C(/C=C/c1cccc(S(=O)(=O)Nc2ccccc2)c1)NO,Potency,[1],2.34 µM (active)
COc1cc2ncnc(Nc3ccc(F)c(Cl)c3)c2cc1NC(=O)/C=C/CN1CCCCC1,Potency,[1],7.39 µM (active)
CCOCCOC(=O)/C=C/c1ccc(OC)cc1,outcome,[2],inactive
same,Potency,[3],inactive
same,outcome,[4],inactive
O=C(NCc1cccc(O)c1)Nc1nc(-c2ccncc2)cs1,Potency,[1],18.6 µM (active)
CCCN1CCN(c2ccc(C(=O)NC3(C(=O)NCC#N)CCCCC3)cc2)CC1,Potency,[1],inactive
CCN(CC)CCN(Cc1ccc(-c2ccc(C(F)(F)F)cc2)cc1)C(=O)Cn1c(SCc2ccc(F)cc2)nc(=O)c2c1CCC2,Potency,[5],35.5 µM (active)
COCCOc1ccc(N2CCN(CCn3ncc4c3nc(N)n3nc(-c5ccco5)nc43)CC2)cc1,Potency,[1],inactive
COc1ccc(N(C)c2nc(C)nc3ccccc23)cc1,Potency,[1],inactive
Nc1ccc(/C=C/C(=O)NCc2cc3cc(-c4ccc(C(=O)N5CCC(F)(F)CC5)cc4)cc(-c4ccc(F)cc4)c3o2)cn1,Potency,[1],inactive
CCNCc1nc2c(N)nc3ccccc3c2n1CC(C)(C)O,Potency,[1],inactive
CN(C)C/C=C/C(=O)Nc1cccc(C(=O)Nc2cccc(Nc3ncc(Cl)c(-c4c[nH]c5ccccc45)n3)c2)c1,Potency,[1],0.658 µM (active)
CC(C)(C)C(=O)CN1C(=O)[C@H](NC(=O)Nc2cccc(C(=O)O)c2)CN(C2CCCCC2)c2ccccc21,Potency,[1],inactive
CC(O)c1cc(C(=O)N[C@@H](C)Cn2ccc(-c3ccc(C#N)c(Cl)c3)n2)n[nH]1 (stereo partly specified),Potency,[1],inactive
